Molecules are shown by their SMILES. Several values for one entry are separate records, joined by “and”; a condition that tells them apart may be missing. Equal entries are not always repeated. Inconclusive results are not listed. Activity calls are given as the source filed them. The call rests on the fitted dose curve; in most records, active means well fitted inhibition curve with a large enough effect; inconclusive means small, poorly fitted or top-dose-only effect; inactive means no such curve, though single readings can be large or run the other way.

From PubChem BioAssay AID720555 (National Center for Advancing Translational Sciences (NCATS), 2013) come the findings set out here.

RecQ-like DNA helicase BLM (Homo sapiens), sequence (P54132 whole entry, looked up): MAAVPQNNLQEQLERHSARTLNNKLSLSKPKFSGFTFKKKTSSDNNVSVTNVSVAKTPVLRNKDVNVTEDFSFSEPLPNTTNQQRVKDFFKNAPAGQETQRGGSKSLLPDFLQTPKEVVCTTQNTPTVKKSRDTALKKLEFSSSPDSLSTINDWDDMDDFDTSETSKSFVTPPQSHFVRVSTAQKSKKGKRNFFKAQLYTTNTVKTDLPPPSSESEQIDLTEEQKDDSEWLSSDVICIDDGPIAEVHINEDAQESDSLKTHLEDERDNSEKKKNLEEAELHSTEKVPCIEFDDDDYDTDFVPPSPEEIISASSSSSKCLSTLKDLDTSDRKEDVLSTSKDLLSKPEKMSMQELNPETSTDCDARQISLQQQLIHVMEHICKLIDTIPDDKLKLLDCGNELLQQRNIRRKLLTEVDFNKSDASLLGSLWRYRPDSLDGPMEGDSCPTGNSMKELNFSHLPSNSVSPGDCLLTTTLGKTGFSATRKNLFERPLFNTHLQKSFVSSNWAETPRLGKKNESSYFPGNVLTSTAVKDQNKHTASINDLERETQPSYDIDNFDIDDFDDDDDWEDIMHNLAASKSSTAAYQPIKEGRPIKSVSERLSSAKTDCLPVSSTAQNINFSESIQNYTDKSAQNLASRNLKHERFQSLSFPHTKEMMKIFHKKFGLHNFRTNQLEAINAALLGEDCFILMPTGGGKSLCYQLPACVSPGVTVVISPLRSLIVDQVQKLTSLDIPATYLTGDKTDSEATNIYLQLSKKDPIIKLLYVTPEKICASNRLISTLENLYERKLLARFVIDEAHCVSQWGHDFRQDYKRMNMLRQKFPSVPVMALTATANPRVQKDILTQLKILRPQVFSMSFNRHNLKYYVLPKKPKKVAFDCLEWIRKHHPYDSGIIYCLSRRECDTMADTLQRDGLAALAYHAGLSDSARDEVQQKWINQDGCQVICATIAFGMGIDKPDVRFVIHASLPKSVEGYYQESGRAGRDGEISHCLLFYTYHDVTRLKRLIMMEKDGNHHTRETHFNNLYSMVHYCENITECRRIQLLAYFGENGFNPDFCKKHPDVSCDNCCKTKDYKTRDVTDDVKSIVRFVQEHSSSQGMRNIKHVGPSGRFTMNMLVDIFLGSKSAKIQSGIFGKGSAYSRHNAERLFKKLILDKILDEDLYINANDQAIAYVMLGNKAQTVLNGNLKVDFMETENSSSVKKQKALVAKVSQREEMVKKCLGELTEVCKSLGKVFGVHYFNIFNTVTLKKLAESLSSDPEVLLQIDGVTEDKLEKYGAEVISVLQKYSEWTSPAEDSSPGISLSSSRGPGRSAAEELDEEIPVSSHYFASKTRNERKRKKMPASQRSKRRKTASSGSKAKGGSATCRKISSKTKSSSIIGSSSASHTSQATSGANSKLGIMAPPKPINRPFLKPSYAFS

For this assay, the target named is RecQ-like DNA helicase BLM (Homo sapiens) (UniProt P54132). Briefly: qHTS for Inhibitors of Bloom's syndrome helicase (BLM): Helicase DNA unwinding fluorescent orthogonal confirmatory assay for SAR. The conditions noted are these: fluorescence, orthogonal confirmation; series mostly up to 55.6 µM. The source says:
Human RecQ DNA helicases participate in maintenance of genome stability and DNA repair. While other types of helicases have been explored as targets for drug development, members of the RecQ family have remained less well characterized. Mutations of the Bloom helicase gene have been associated with the rare human genetic disease called Bloom syndrome. […] Moreover, identified inhibitors can be used in cells and animal models to examine the consequences of inhibition on the survival of cancer cells where it has been shown that BLM plays an important role.
A fluorescence-based, biochemical assay in 1536 well format was developed to evaluate inhibition of BLM DNA unwinding activity. This assay was used to screen the MLPCN library. The resulting compounds were subjected to orthogonal and secondary biochemical assays to triage the initial hits, to classify compounds based on mode of action and to derive structure activity relationships (SARs) of candidate effectors. The data herein is the result of the Helicase DNA unwinding fluorescent orthogonal confirmatory assay. This fluorescent-based assay employs a purified BLM enzyme and utilizes gel electrophoresis to monitor the helicase-mediated unwinding of a fluorescently-labeled DNA substrate. For this assay decrease in the single-stranded DNA product band on the gel = inhibition of the BLM helicase activity. Inhibition is the desired outcome for this assay.
NIH Chemical Genomics Center [NCGC]
NIH Molecular Libraries Probe Centers Network [MLPCN]
Assay Submitter (PI): Opher Gileadi, Structural Genomics Consortium, University of Oxford, UK
Unwinding assay for the BLM helicase was carried out in a reaction buffer containing 50 mM Tris-HCl pH 7.5, 50mM NaCl, 2mM MgCl2, 2mM ATP, 1mM DTT, and 0.1 mg/ml BSA. Optimal substrate and enzyme concentrations as well as reaction times were determined experimentally. All reactions were performed at room temperature and terminated by the addition of loading buffer containing 20mM EDTA and 2.5% bromophenol blue. Reaction products were then separated on 15% non-denaturing polyacrylamide gels in 1x TAE, and the DNA was visualized using the Bio-Rad ChemiDocTM XRS Gel Imager. Substrate and product bands were quantified using ImageJ. The data was normalized against no-inhibitor and no-enzyme controls.
For orientation: In qHTS, concentration-response curves come from the screen itself.
For the compound `Cc1cc(NC(=O)Nc2cccc(-c3ccncc3)n2)ccc1Br`, the Potency is 12.6 µM (active).
With `O=C(Nc1ccc(F)c(C(F)(F)F)c1)Nc1nc(-c2ccncc2)cs1`, the Potency result is “inactive”.
To `O=C(Nc1ccc2ccccc2c1)Nc1nnc(-c2ccccc2F)s1` belongs “inactive”.
Regarding `O=S(=O)(Cc1ccc(Cl)c(Cl)c1)Nc1nnc(-c2ccncc2)s1`, the Potency result was “inactive”.
With `O=C(Nc1nnc(-c2ccncc2)s1)Nc1ccc(Cl)c2ccccc12`, the Potency was 14.1 µM (active).
For the compound `Cc1cc(NC(=O)Nc2nnc(-c3cccnc3)s2)ccc1Br`, the Potency is 5.62 µM (active).
In the case of `O=C(Nc1ccc2ccccc2c1)Nc1nnc(-c2ccncc2)s1`, the Potency is 10 µM (active).
Turning to `O=C(Nc1ccc2ccccc2c1)Nc1nnc(-c2ccccc2Cl)s1`, the Potency entry is “inactive”.
For `CCOC(=O)c1cccc(NC(=O)Nc2nnc(-c3ccncc3)s2)c1`, the Potency entry is “inactive”.
For the compound `N#Cc1cc(NC(=O)Nc2nnc(-c3ccncc3)s2)ccc1-c1cn[nH]c1`, the Potency was 1.58 µM (active) and 7.08 µM (active).
To `O=C(Nc1ccc(N2CCOCC2)c(C(F)(F)F)c1)Nc1nnc(-c2ccncc2)s1` belongs 28.2 µM (active); to `Nc1cc(NC(=O)Nc2nnc(-c3ccncc3)s2)ccc1Cl`, 11.2 µM (active).
To `O=C(Nc1cccc(C(=O)O)c1)Nc1nnc(-c2ccncc2)s1` belongs “inactive”; to `O=C(Nc1nnc(-c2ccncc2)s1)Nc1ccc(Cl)cc1F`, 28.2 µM (active).
In the case of `O=C(Nc1ccc(-c2cn[nH]c2)cc1)Nc1nnc(-c2ccncc2)s1`, the Potency is 31.6 µM (active).
Regarding `O=C(Nc1ccc(F)c(C(F)(F)F)c1)Nc1nnc(C2CCCCC2)s1`, the Potency entry was “inactive”.
Turning to `O=C(Nc1ccc(Cl)c(Cl)c1)Nc1nnc(-c2ccncc2)o1`, the Potency result is “inactive”.
As for `O=C(Nc1ccc2ccccc2c1)Nc1nnc(-c2cccnc2)s1`, the Potency was 10 µM (active).
As for `Cc1cc(Nc2c(Nc3nnc(-c4ccncc4)s3)c(=O)c2=O)ccc1Cl`, the figure is 22.4 µM (active); as for `Cc1cc(NC(=O)Nc2nnc(-c3cccnc3)s2)ccc1F`, 25.1 µM (active).
Turning to `O=C(Nc1ccccc1)Nc1nnc(-c2ccncc2)s1`, the Potency result is “inactive”.
Turning to `O=C(Nc1ccc(-c2cn[nH]c2)c(C(F)(F)F)c1)Nc1nnc(-c2ccncc2)s1`, the Potency is 15.8 µM (active).
To `Cc1cc(NC(=O)Nc2nnc(C3CCCCC3)s2)ccc1Br` belongs “inactive”.
`CN(C(=O)Nc1ccc2ccccc2c1)c1nnc(-c2ccncc2)s1`: the Potency result was “inactive”.
On to `Cc1cc(NC(=O)Nc2nnc(C3CCCCC3)s2)ccc1F`, for which the Potency entry was “inactive”.
Take `O=C(Nc1ccc(Cl)c(C(F)(F)F)c1)Nc1nnc(-c2ccncc2)s1`: the Potency is 7.08 µM (active).
Take `O=C(Nc1ccc(Cl)c(Cl)c1)Nc1nnc(C2CCCCC2)s1`: the Potency entry is “inactive”.
On to `O=C(Nc1nnc(-c2ccncc2)s1)Nc1ccc(Cl)cc1Cl`, for which the Potency was 31.6 µM (active).
Turning to `CCCCCCNC(=O)Nc1nnc(-c2ccncc2)s1`, the Potency entry was “inactive”.
For the compound `O=C(Nc1ccc2ccccc2c1)Nc1nnc(-c2ccc(O)cc2)s1`, the Potency entry is “inactive”.
Consider `Cc1cc(NC(=O)Nc2nnc(-c3ccncc3)s2)ccc1C#N`, for which the Potency was 3.16 µM (active).
As for `O=C(Nc1ccc(F)c(C(F)(F)F)c1)Nc1ccc(-c2ccncc2)s1`, the entry is “inactive”; as for `O=C(NCc1ccc(Cl)c(Cl)c1)Nc1nnc(-c2ccncc2)s1`, 39.8 µM (active).
Turning to `O=C(Nc1ccc(Cl)c([N+](=O)[O-])c1)Nc1nnc(-c2ccncc2)s1`, the Potency is 1 µM (active).
As to `Cc1cc(NC(=O)Nc2nnc(-c3ccncc3)s2)ccc1Br`, the Potency was 12.6 µM (active).
With `COc1ccccc1CNC(=O)Nc1nnc(-c2ccncc2)s1`, the Potency result was “inactive”.
As for `O=C(Nc1ccc(F)nc1)Nc1nnc(-c2ccncc2)s1`, the figure is 22.4 µM (active); as for `CN1CCN(c2nnc(NC(=O)Nc3ccc(Cl)c(Cl)c3)s2)CC1`, “inactive”; as for `O=C(Nc1ccc(Cl)c(Cl)c1)Nc1nnc(NC2CCNCC2)s1`, “inactive”.
As for `O=C(Nc1ccc(Br)c(Br)c1)Nc1nnc(-c2ccncc2)s1`, the figure is 5.01 µM (active).
